# Experimental data reported in PubChem BioAssay (NCATS).
# Calls of active or inactive are those of the source. Calls follow the shape of the dose curve; as a rule, active = well fitted curve in the direction sought with a large enough effect; inconclusive = small, poorly fitted or top-dose-only effect, or effect the other way, or another doubt; inactive = no such curve, though single readings can be large or run the other way.
# Test: qHTS of Nrf2 Activators: LOPAC Validation (AID 624149); also: 0% is about no effect
# Details: Nrf2/ARE reporter cell assay; series mostly up to 46.1 µM; activation: at the top concentration
# From the text: Many diseases have some form of oxidative stress injury and ties to inflammation, causing a host of problems for the patient. The antioxidant response element (ARE) plays an important role in alleviating the harmful effects of oxidative stress. The antioxidant response element (ARE) is a transcriptional regulatory element involved in the activation of genes coding for a number of antioxidant proteins and detoxifying enzymes. These enzymes work in concert to protect tissues from oxidative insults and chemical toxicities in human hepatocytes and immune cells. The protective effects of ARE activation are primarily triggered through Nrf2 (NF-E2-related factor) binding to and activating AREs. It is known that Nrf2 controls the production of over 250 antioxidant and detoxification proteins (Hu et al., 2006), thereby protecting tissues by increasing cellular antioxidant content and suppressing inflammatory signaling pathways. The transcription factor Nrf2 is a central link between oxidative chemicals, such as phenolic antioxidants and electrophilic compounds, and the activation of ARE. Nrf2 levels are constitutively low as a consequence of its interaction with Keap1, which targets its degradation (Zipper and Mulcahy, 2002). Electrophiles react with key cysteine residues in Keap1, releasing Nrf2 and allowing its translocation to the nucleus. Once within the nucleus, Nrf2 complexes with coactivators such as p300, and binds to the AREs to induce gene transcription of cytoprotective enzymes, resulting in the prevention of toxicity. Activation of Nrf2 protects tissues by increasing cellular antioxidant content and suppressing inflammatory signaling pathways. Identifying novel and potent Nrf2 activators by using the AREc32 cell line to detect ARE activation by small molecules will lead to the identification and development of probes to study protective pathways in multiple tissues. These specific probes are essential to study the ARE pathway, and eventually to determine whether this pathway does activate genes that could protect against a host of diseases, including cardiovascular diseases, obesity, diabetes, Alzheimer's, and Parkinson's disease.
# This project's aim is to identify novel and potent Nrf2 activators by using the AREc32 cell line to detect ARE activation by small molecules, which will lead to the identification and development of probes to study the ARE pathway.
# NIH Chemical Genomics Center [NCGC]
# NIH Molecular Libraries Probe Centers Network [MLPCN]
# Assay Submitter (PI): Curtis Klaassen, University of Kansas Medical Center
# 5 uL of 1000 cells/well of AREc32_Fluc cells are seeded into 1536-well plate in OPTI-MEM medium with 5% FBS. The plates are incubated overnight at 37 deg C with 5% CO2. Then through pin tool transfer, 23 nL of compounds are added to each well before a 24 hr incubation at 37 deg C with 5% CO2. After the addition of 2.5 uL of Steady-Glo. the plates are kept at RT for 30 min, before they are read on the ViewLux
row,Compound,activation
1,CC(C)N(CCC(=O)c1ccc2ccccc2c1)Cc1ccccc1,-1.91% (inactive)
2,Cn1cnc2c(NCc3ccccc3)nc(NCCO)nc21,-2.01% (inactive)
3,CCN(CC)CCNC(=O)c1ccc(NS(C)(=O)=O)cc1,-2.37% (inactive)
4,Nc1ncnc2n[nH]c(Nc3ccc(F)cc3)c12,-2.24% (inactive)
5,C[N+](C)(C)CCO,0.908% (inactive)
6,NC(N)=NCCCCN=C(N)N,-2.07% (inactive)
7,N[C@@H](Cn1ccc(=O)c(O)c1)C(=O)O,0.865% (inactive)
8,O=C1NC(c2cccc([N+](=O)[O-])c2)=CCN1c1ccccc1O,9.14% (inactive)
9,COc1ccccc1N1CCN(CCN2C(=O)CC3(CCCC3)CC2=O)CC1,-2.04% (inactive)
10,O=[N+]([O-])c1ccc(-c2nc(-c3ccc(F)cc3)c(-c3ccncc3)[nH]2)cc1,0.287% (inactive)
11,Cc1nn(-c2ccccc2)c(C)c1/C=N/N1CCN(Cc2ccccc2)CC1,-1.57% (inactive)
12,COc1cccc2c1[C@@H]1CN(CCCCn3c(=O)[nH]c4c(sc5ncc(-c6ccccc6)nc54)c3=O)C[C@@H]1CO2,5.36% (inactive)
13,O=C1NC(=O)/C(=C/c2ccc3c(c2)OC(F)(F)O3)S1,16.3% (inactive)
14,CN(C)c1cc2c(Nc3ccc4c(cnn4Cc4ccccc4)c3)ncnc2cn1,1.15% (inactive)
15,Clc1ccc2c(c1)N=C(N1CCNCC1)c1ccccc1N2,-1.16% (inactive)
16,COC(=O)C1=CO[C@@H](O)[C@@H]2C(CO)=CC[C@H]12,-2.03% (inactive)
17,Brc1ccc([C@H]2CN3CCSC3=N2)cc1,-0.259% (inactive)
